Experiment [1] addresses Nuclear receptor coactivator 3 (Homo sapiens) (UniProt Q9Y6Q9). The experiment can be described thus: NCOA3 GAL4-fusion reporter inhibition – cell-based, luminescence, quadruplicate, confirmation (AID 588792;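 active = mean inhibition over 43.08%, the solvent-only control mean plus 3 SD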;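 also: 0% = DMSO treated cells and 100% = gossypol at 36 µM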). The settings on record: HEK293 GAL4-SRC3 luciferase reporter, at 3.6 µM, active compounds read high. For orientation: A reporter such as luciferase makes a cellular process visible.

Experiment [2] relates to transactivating tegument protein VP16 (Human herpesvirus 1), Gal4-VP16 luciferase reporter. Briefly: repression of VP16-driven luciferase reporter – cell-based, luminescence, high throughput, counter-screen for SRC3 inhibitor project (AID 588794; in the data active = inhibition above about 30%). The note with it: mammalian cells, at 3.6 µM, active compounds read high.
For experiment [3], the target named is Nuclear receptor coactivator 1 (Homo sapiens) (UniProt Q15788). The experiment can be described thus: NCOA1 GAL4-fusion reporter inhibition – cell-based, luminescence, quadruplicate, confirmation (AID 588820).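 Also: 0% = DMSO wells and 100% = gossypol 36 µM treated wells.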 The note with it: HEK293 GAL4-SRC1 luciferase reporter, at 3.6 µM, active compounds read high.
Nuclear receptor coactivator 1 (Homo sapiens), sequence (Q15788 whole entry, looked up, the tested form may be a part): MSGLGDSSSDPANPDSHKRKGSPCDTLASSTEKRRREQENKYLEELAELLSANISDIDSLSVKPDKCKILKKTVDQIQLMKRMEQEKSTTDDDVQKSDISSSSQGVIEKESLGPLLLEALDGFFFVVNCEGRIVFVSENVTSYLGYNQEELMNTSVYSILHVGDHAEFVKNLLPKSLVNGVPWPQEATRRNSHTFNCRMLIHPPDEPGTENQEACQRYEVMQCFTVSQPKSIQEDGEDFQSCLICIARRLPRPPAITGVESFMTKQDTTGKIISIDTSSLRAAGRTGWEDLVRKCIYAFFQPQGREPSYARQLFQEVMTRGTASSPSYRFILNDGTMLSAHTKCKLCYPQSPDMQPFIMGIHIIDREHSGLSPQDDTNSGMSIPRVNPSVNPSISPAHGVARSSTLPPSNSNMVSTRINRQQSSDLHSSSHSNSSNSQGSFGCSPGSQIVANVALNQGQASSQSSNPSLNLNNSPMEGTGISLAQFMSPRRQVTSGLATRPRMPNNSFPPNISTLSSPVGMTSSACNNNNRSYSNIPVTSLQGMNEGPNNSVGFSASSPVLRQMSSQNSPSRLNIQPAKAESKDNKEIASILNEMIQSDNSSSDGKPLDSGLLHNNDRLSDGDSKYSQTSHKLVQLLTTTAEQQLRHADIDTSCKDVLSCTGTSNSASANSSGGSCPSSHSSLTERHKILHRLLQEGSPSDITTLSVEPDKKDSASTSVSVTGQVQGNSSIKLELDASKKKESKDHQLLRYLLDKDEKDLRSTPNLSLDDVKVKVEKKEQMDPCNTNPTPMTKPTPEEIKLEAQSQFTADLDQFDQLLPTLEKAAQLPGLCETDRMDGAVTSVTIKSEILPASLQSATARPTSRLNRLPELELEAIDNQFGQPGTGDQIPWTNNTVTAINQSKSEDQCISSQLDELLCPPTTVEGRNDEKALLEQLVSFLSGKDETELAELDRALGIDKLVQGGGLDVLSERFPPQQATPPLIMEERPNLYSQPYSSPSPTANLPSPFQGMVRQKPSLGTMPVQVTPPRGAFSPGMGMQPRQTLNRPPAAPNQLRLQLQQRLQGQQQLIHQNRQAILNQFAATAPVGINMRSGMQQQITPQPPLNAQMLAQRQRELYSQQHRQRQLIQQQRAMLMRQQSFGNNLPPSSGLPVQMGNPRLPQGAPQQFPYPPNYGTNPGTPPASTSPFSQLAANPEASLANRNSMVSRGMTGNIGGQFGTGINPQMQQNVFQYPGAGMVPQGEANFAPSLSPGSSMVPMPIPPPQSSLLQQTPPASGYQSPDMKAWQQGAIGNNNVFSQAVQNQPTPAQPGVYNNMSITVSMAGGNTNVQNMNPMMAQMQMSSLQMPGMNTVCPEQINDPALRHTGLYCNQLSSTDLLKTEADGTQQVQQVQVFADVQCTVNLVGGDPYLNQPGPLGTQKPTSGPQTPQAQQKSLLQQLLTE
Experiment [4] can be described thus: repression of VP16-driven luciferase reporter – cell-based, luminescence, high throughput, counter-screen for SRC1 inhibitor project (AID 588824; in the data active = inhibition above about 25%). The note with it: cell-based VP16 transactivation luciferase luminescence; at 3.6 µM; active compounds read high.
Experiment [5] deals with transactivating tegument protein VP16 (Human herpesvirus 1). The experiment can be described thus: compounds suppressing VP16-driven luciferase signal – cell-based, luminescence, single concentration, counter-screen for SRC2 inhibitor project (AID 652007; in the data active = inhibition above about 36%). The note with it: cell-based VP16 transactivation luciferase reporter, at 8.9 µM, active compounds read high. Background: The purpose of a counterscreen is to sort out artefacts and off-target activity.

Experiment [6] concerns the target Nuclear receptor coactivator 2 (Homo sapiens) (UniProt Q15596). Briefly: inhibition of GAL4-SRC2 driven luciferase expression – cell-based, luminescence, HEK293, triplicate, confirmation (AID 652008;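 active = mean inhibition above 46.5%, the solvent-only control mean plus 3 SD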;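 also: 0% = DMSO-treated cells and 100% = Gossypol at 36 µM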). The settings on record: HEK293 GAL4-SRC2 luciferase reporter, at 8.9 µM, active compounds read high.

Molecules are shown by their SMILES. Unmarked numbers belong to inactive results. Calls of active or inactive are those of the source.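 The calls were made as follows, unless noted: active = mean inhibition above 46.68%, the untreated control wells mean plus 3 SD; inactive = the rest.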

One may read the inhibition as the drop in the measured response relative to a control, in per cent.

Nuclear receptor coactivator 2 (Homo sapiens), sequence (Q15596 whole entry, looked up, the tested form may be a part): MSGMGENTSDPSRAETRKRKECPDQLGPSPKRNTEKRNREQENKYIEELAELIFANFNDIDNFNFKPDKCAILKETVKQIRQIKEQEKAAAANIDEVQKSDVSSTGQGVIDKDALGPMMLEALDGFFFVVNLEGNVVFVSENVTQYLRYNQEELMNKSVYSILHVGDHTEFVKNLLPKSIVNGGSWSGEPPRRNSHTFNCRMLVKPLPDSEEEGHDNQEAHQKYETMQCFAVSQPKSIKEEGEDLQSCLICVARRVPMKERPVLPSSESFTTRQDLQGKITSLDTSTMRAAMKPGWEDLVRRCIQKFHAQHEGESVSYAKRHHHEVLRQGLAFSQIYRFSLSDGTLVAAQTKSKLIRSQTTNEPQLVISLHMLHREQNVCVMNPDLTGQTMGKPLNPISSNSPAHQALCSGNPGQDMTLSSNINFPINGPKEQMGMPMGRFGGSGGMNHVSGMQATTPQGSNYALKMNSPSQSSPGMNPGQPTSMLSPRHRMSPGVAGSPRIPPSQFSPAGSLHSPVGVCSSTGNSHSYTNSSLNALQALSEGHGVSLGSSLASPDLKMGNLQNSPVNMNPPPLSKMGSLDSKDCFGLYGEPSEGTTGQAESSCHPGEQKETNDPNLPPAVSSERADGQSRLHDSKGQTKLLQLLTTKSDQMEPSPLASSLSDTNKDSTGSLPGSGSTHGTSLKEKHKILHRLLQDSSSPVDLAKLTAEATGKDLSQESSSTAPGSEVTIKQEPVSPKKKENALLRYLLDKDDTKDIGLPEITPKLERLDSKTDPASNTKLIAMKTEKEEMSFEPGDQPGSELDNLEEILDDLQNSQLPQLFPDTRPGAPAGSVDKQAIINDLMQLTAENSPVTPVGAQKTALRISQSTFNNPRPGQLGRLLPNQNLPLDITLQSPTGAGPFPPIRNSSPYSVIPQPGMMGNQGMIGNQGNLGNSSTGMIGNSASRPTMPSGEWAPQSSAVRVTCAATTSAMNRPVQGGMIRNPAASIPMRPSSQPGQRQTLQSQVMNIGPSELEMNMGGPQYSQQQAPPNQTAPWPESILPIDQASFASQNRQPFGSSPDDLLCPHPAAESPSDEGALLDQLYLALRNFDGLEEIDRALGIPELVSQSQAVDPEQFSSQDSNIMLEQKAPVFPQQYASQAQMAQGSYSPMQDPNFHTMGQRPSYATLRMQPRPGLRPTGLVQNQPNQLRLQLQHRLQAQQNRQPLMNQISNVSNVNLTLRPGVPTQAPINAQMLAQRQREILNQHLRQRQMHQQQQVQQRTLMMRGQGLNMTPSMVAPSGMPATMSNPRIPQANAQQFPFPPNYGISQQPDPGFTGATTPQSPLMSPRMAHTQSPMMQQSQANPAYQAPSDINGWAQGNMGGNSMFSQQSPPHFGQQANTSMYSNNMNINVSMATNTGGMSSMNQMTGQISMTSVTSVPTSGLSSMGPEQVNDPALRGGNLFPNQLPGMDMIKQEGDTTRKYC
Nuclear receptor coactivator 3 (Homo sapiens), sequence (Q9Y6Q9 whole entry, looked up, the tested form may be a part): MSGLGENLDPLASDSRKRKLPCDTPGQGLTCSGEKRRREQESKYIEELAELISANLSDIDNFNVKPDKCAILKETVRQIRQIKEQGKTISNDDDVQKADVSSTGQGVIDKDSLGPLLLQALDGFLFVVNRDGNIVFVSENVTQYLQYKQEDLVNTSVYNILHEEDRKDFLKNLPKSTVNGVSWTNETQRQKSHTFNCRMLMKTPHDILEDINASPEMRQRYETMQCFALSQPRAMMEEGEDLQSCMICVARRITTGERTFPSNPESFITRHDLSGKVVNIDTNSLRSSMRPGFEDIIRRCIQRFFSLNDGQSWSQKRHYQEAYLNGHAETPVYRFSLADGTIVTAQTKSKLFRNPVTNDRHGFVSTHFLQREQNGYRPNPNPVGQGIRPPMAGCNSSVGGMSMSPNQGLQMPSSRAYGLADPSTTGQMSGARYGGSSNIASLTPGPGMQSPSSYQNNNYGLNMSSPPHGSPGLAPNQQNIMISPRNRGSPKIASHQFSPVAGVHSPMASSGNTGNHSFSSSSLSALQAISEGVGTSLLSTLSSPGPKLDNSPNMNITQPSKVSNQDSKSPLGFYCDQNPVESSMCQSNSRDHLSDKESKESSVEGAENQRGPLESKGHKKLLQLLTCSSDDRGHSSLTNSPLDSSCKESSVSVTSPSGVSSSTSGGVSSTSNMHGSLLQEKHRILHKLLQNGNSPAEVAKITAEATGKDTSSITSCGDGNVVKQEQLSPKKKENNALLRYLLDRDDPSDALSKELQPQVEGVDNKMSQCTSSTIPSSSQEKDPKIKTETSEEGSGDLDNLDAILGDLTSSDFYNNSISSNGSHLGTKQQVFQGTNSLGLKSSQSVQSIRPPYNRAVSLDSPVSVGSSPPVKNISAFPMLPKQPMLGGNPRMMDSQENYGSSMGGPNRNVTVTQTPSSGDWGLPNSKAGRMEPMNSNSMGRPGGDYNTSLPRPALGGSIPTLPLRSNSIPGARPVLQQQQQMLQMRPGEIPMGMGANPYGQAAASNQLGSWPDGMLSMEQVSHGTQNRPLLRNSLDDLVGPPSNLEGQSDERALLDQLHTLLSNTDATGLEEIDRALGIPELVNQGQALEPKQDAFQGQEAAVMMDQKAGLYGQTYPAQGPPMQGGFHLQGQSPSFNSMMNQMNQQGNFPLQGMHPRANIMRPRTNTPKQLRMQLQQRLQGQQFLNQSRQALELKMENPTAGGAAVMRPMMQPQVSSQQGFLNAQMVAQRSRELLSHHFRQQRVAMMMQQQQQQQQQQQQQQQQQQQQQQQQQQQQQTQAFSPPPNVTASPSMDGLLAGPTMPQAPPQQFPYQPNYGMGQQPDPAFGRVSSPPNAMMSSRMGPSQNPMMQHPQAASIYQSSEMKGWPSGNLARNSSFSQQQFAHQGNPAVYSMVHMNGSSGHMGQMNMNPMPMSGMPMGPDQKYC

For the molecule `Cc1cc(C(=O)COC(=O)c2cccnc2Cl)c(C)n1CC1CCCO1` (stereo not given), the inhibition in experiment [1] was 19.6%; in experiment [2] it was 27.6%; in experiment [3] it was -18.2%; in experiment [4], -20.1%; in experiment [5], 6.65%; in experiment [6], 56.6% (active).
For the molecule `O=C(N/N=C/c1cc([N+](=O)[O-])ccc1O)NC12CC3CC(CC(C3)C1)C2`, the inhibition in experiment [1] is 19%; in experiment [2], 15.1%; in experiment [3] it was -3.01%; in experiment [4], 10.3%; in experiment [5], -0.05%; in experiment [6] it was 42.3%.
On to `CCc1c(C#N)sc(C(N)=O)c1CC`, for which the inhibition in experiment [1] is 27.8%; in experiment [2], 20.5%; in experiment [3], 20.6%; in experiment [4], 13.2%; in experiment [5] it was 8.1%; in experiment [6] it was 25.6%.
For the molecule `Cc1ccc(-n2c(C)c([N+](=O)[O-])c3ccc(O)c(CN(C)C)c32)cc1`, the inhibition is 76.7% (active) in experiment [1]; 51.9% (active) in experiment [2]; 63.4% (active) in experiment [3]; 49.5% (active) in experiment [4]; 2.96% in experiment [5]; 41.4% in experiment [6].
Take `CC1CCCCN1c1ncnc(N)c1[N+](=O)[O-]` (stereo not given): the inhibition in experiment [1] is 61.7% (active); in experiment [2], 35.2% (active); in experiment [3], 50.6% (active); in experiment [4] it was 36.8% (active); in experiment [5], 4.43%; in experiment [6] it was 44.8%.
With `Cc1ccc(OCC(=O)c2cc(C)n(-c3ccccc3)c2C)c([N+](=O)[O-])n1`, the inhibition in experiment [1] is 38.5%; in experiment [2], -20.9%; in experiment [3] it was 29.1%; in experiment [4], -31.4%; in experiment [5] it was -12.8%; in experiment [6] it was 83.3% (active).
In the case of `Cn1nc(C(F)(F)F)c(C#N)c1N1CCN(c2ccccc2)CC1`, the inhibition in experiment [1] was 56.3% (active); in experiment [2], 31.5% (active); in experiment [3], 35.6%; in experiment [4] it was 19.3%; in experiment [5] it was 4.83%; in experiment [6], 27.6%.
Turning to `COc1ccc(C2=Nn3c(nnc3-c3ccncc3)SC2)cc1`, the inhibition in experiment [1] is 65.2% (active); in experiment [2] it was 48.6% (active); in experiment [3] it was 57.8% (active); in experiment [4], 37% (active); in experiment [5] it was 12.8%; in experiment [6] it was 39.8%.
Regarding `CC(=C/c1ccccc1)/C=N/n1c(-c2ccncc2)n[nH]c1=S`, the inhibition in experiment [1] is 71.2% (active); in experiment [2], 45.2% (active); in experiment [3], 66.1% (active); in experiment [4], 51.6% (active); in experiment [5], 6.14%; in experiment [6] it was 45%.
As for `Cc1cc(NC(c2ccc(Cl)cc2)c2ccc3cccnc3c2O)no1` (stereo not given), the inhibition in experiment [1] was 54% (active); in experiment [2] it was 42% (active); in experiment [3], 28.2%; in experiment [4], 58.8% (active); in experiment [5] it was -9.15%; in experiment [6], 17.6%.
Regarding `Cc1cccc(Nc2ncnc3ccc(Br)cc23)c1`, the inhibition in experiment [1] is 38.9%; in experiment [2], 32.6% (active); in experiment [3], 32.8%; in experiment [4], 25.8% (active); in experiment [5], 0.23%; in experiment [6] it was 29.7%.
`Cc1ccc(OCC(=O)c2cc(C)n(Cc3cccs3)c2C)c([N+](=O)[O-])n1`: the inhibition in experiment [1] was 21%; in experiment [2], 8.55%; in experiment [3] it was 24%; in experiment [4], 14.2%; in experiment [5], 10.7%; in experiment [6], 52.2% (active).
Take `Cc1ccc2occ(/C=N/NC(=O)[C@@H](N)Cc3ccccc3)c(=O)c2c1`: the inhibition in experiment [1] was 37.9%; in experiment [2], 17%; in experiment [3], 15.7%; in experiment [4], 23.3%; in experiment [5], 4.17%; in experiment [6] it was 44.1%.
In the case of `COc1cc2ccccc2ccc1=NO`, the inhibition was 60.1% (active) in experiment [1]; 38% (active) in experiment [2]; 56.5% (active) in experiment [3]; 32.9% (active) in experiment [4]; 19.7% in experiment [5]; 59.6% (active) in experiment [6].
For the molecule `CC(=O)OC1CC2C(C)(C)C(=O)C=CC2(C)C2CCC3(C)C(c4ccoc4)OC(=O)C4OC43C12C` (stereo not given), the inhibition in experiment [1] was 49.5% (active); in experiment [2], 41.8% (active); in experiment [3] it was 25.9%; in experiment [4] it was 56.1% (active); in experiment [5], 43.9% (active); in experiment [6], 6.63%.

The values above are taken from PubChem BioAssay.
